# In the supplement of paper PMC13380429:
# Assays:
# [1] = system: Vero E6 infected with SARS-CoV-2; assay: morphology score (similarity to uninfected cells); higher = more like uninfected cells; conditions: 24 h
# [2] = system: Vero E6 infected with SARS-CoV-2; assay: SARS-CoV-2 infection rate relative to infected DMSO; higher = more infection, active = 60 or less; conditions: 24 h
Structure (SMILES),morphology score [1],SARS-CoV-2 infection rate [2]
O=C(Nc1ccccc1C(=O)Nc1ccc(CCO)cc1)c1ccc([N+](=O)[O-])cc1 (10 µM),-0.0336,112% (inactive)
CN1C(=O)C(N2CCCCC2)S/C1=C\C(=O)O (centres undefined) [ozolinone] (10 µM),0.00951,108% (inactive)
OCC(Br)(Br)Br [tribromoethanol] (10 µM),-0.0304,118% (inactive)
c1ccc2cc(C3=NCCN3)ncc2c1 (10 µM),0.119,102% (inactive)
COc1cc2c(cc1OC)CN(CCc1ccc(NC(=O)c3cccc4c(=O)c5cccc(OC)c5[nH]c34)cc1)CC2 [elacridar] (10 µM),0.0355,102% (inactive)
O=C(NCCCN1CCOCC1)c1cnn2c(-c3ccccc3)cc(-c3ccccc3)nc12 [reversan] (10 µM),0.226,98% (inactive)
CCCSc1ccc2[nH]c(NC(=O)OC)nc2c1 [albendazole] (0.833333 µM),0.0557,98% (inactive)
CC(C)(Oc1ccc(C(=O)c2ccc(Cl)cc2)cc1)C(=O)O [fenofibric-acid] (10 µM),0.137,97% (inactive)
CCN1CCCC1CNC(=O)c1cc(S(=O)(=O)CC)c(N)cc1OC (centres undefined) [amisulpride] (10 µM),0.114,105% (inactive)
C/C(=C\c1ccc(C(=O)O)cc1)c1ccc2c(c1)C(C)(C)CCC2(C)C (10 µM),-0.0726,102% (inactive)
NCCS [cysteamine] (10 µM),-0.0321,112% (inactive)
CCCCc1cc2ccccc2c(OCCN(C)C)n1 [dimethisoquin] (10 µM),0.41,71.5% (inactive)
